Measurements from the supplement of paper PMC11732987, “Enantioselective OTUD7B fragment discovery through chemoproteomics screening and high-throughput optimisation” (Communications Chemistry, 2025).

Assays:
Experiment in all cases: log2 ratio of Biotin-Ahx-Ub-VS probe labelling (fragment/DMSO); higher = less target engagement (more negative = stronger competition), active = hit call of the paper (q ≤ 0.05, log2 ratio ≤ -1)
Conditions in all cases: compound concentration: 200 uM; treatment time: 3 h
OTUD6B = target: T1, OTUD6B (UniProt Q8N6M0)
T1 sequence (whole entry): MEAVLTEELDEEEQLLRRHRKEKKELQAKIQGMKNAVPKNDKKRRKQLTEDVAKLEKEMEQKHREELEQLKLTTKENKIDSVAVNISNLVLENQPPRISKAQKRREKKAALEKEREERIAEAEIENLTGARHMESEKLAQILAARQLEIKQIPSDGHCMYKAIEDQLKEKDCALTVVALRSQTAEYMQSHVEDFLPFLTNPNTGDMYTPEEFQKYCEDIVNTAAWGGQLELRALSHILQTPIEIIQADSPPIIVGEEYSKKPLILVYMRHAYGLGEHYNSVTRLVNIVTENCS
Procedure, shortened: (§1)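 HEK293T lysate (495 µg per sample, in Tris/CHAPS/IGEPAL buffer with protease inhibitors) was exposed in triplicate for 3 h to fragment at 200 µM or to vehicle, then to Biotin-Ahx-Ub-VS at 0.5 µM final for 1 h. Labelled DUBs were enriched on NeutrAvidin, digested with LysC and trypsin, and analysed by diaPASEF LC-MS/MS. Spectronaut label-free quantities were normalised to the global median, and values are average log2 ratios of fragment over vehicle from an unpaired t-test. Only proteins with ≥2 unique peptides were used.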

OTUD7B = target: T2, OTUD7B (UniProt Q6GQQ9)
T2 sequence (whole entry): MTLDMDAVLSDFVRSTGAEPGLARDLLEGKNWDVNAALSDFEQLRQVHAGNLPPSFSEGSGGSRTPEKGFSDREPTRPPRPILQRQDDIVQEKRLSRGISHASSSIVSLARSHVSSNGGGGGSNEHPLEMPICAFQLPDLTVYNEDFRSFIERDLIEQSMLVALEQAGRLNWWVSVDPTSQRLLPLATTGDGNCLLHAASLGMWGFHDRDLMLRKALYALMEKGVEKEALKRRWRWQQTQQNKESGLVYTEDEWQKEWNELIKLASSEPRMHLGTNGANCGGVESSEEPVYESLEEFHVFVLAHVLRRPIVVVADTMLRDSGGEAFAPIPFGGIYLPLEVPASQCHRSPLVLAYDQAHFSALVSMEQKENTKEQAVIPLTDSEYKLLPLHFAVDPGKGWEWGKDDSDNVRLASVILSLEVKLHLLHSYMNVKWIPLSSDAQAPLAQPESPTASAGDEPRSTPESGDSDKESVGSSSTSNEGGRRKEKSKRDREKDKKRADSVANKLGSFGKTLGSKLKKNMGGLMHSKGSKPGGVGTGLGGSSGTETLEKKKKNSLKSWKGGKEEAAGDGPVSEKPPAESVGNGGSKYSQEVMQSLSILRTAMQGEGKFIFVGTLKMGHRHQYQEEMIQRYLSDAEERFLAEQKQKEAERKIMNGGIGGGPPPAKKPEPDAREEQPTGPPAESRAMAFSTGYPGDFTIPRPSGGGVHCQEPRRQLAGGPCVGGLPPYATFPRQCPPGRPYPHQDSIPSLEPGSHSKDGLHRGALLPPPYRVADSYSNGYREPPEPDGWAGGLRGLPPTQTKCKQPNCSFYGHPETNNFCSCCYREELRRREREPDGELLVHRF
Procedure, shortened: as §1

PRPF8 = PRPF8 (UniProt Q6P2Q9)
Procedure, shortened: as §1

PSMD7 = target: T3, PSMD7 (UniProt P51665)
T3 sequence (whole entry): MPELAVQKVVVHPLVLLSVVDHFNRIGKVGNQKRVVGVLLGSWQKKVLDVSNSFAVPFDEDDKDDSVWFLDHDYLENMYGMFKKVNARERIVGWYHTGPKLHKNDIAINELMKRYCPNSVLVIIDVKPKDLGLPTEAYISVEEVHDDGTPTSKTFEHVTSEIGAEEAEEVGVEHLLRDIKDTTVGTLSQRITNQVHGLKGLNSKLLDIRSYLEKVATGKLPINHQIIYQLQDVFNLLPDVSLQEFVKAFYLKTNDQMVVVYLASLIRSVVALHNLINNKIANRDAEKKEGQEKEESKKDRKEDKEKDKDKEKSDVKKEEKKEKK
Procedure, shortened: as §1

UCHL1 = UCHL1 (UniProt P09936)
Procedure, shortened: as §1

UCHL3 = target: T4, UCHL3 (UniProt P15374)
T4 sequence (whole entry): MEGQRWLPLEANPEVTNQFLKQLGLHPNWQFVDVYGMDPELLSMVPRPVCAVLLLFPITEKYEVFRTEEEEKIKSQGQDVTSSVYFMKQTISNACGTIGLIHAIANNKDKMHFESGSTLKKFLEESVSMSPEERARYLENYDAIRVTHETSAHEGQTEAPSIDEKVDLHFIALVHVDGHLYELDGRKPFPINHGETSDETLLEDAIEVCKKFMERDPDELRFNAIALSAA
Procedure, shortened: as §1

UCHL5 = target: T5, UCHL5 (UniProt Q9Y5K5)
T5 sequence (whole entry): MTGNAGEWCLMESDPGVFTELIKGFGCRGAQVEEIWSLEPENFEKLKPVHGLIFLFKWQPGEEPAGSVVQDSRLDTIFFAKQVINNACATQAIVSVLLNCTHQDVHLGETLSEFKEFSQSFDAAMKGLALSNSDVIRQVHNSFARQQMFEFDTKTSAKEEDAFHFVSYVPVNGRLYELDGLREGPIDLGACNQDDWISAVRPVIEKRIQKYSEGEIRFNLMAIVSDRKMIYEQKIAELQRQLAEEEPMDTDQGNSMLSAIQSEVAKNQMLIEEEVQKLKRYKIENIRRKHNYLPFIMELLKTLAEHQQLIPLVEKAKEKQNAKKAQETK
Procedure, shortened: as §1

USP10 = USP10 (UniProt Q14694)
Procedure, shortened: as §1

USP15 = target: T6, USP15 (UniProt Q9Y4E8)
T6 sequence (whole entry): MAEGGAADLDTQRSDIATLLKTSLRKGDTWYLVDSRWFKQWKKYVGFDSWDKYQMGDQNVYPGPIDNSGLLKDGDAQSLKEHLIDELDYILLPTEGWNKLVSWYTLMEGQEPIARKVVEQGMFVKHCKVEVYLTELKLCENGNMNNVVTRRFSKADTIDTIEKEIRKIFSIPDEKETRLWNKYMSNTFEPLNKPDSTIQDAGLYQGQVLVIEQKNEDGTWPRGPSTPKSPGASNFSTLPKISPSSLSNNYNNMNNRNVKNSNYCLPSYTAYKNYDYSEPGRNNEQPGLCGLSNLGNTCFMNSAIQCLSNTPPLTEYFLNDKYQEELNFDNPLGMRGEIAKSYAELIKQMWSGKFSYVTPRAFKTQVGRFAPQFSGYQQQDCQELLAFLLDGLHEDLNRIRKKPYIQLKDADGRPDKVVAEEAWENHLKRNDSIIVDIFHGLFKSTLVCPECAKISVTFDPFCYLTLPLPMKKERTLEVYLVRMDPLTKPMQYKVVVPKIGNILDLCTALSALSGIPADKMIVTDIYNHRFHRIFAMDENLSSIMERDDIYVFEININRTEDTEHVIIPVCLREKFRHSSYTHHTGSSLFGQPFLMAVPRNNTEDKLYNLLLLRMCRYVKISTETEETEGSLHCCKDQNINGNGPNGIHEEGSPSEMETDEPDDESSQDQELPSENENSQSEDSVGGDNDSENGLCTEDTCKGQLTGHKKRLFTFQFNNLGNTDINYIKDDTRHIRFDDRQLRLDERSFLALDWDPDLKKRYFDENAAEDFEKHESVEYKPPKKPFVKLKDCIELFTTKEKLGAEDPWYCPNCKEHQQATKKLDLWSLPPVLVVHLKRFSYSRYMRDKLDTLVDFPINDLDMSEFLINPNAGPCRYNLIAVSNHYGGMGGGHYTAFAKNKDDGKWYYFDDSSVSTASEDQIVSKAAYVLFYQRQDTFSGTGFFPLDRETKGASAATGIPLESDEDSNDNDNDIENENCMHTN
Procedure, shortened: as §1

USP16 = USP16 (UniProt Q9Y5T5)
Procedure, shortened: as §1

Measured: log2 ratio of Biotin-Ahx-Ub-VS probe labelling

Sequence of USP10 (Q14694 whole entry): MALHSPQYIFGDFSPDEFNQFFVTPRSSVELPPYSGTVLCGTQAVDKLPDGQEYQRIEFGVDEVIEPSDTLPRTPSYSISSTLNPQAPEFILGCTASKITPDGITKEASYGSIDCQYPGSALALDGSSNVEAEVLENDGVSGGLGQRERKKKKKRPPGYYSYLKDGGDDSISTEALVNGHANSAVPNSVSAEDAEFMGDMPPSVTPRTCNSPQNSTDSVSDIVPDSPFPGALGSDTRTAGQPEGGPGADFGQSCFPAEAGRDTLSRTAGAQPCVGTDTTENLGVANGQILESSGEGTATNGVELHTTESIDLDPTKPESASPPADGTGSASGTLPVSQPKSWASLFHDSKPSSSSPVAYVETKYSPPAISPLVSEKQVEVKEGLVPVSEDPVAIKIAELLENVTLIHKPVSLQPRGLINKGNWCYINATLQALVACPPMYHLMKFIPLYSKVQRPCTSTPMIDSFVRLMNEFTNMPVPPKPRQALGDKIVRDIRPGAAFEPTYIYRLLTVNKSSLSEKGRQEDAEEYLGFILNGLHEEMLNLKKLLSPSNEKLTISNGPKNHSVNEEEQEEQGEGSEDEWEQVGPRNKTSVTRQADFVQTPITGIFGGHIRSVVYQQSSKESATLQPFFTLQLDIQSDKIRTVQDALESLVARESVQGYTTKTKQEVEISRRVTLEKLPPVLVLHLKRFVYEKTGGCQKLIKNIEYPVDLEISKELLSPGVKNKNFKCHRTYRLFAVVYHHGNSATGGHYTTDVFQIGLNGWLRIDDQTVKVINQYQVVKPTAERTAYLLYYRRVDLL
Sequence of USP16 (Q9Y5T5 whole entry, looked up): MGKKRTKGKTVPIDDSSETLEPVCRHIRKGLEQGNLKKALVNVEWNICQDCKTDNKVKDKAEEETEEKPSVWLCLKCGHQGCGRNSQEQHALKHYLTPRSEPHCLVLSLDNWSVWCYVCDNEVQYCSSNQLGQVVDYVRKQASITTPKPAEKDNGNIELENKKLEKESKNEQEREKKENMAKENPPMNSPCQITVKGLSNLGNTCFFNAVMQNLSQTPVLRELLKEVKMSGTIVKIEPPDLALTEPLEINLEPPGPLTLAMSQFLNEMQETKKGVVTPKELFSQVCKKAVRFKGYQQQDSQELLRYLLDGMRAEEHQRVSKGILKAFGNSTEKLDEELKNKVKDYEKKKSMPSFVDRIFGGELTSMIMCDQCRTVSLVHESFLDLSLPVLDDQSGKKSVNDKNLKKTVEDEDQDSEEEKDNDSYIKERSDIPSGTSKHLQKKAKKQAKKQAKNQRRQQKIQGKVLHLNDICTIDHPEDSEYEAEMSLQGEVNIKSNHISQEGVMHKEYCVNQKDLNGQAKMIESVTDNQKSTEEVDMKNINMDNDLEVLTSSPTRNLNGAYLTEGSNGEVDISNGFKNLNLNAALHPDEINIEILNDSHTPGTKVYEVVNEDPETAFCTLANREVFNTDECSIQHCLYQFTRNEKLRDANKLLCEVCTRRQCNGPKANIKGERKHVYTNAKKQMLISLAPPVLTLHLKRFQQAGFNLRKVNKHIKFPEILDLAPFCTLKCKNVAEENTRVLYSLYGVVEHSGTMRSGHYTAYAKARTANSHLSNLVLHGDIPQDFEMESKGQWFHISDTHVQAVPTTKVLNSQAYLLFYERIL
Sequence of UCHL1 (P09936 whole entry, looked up): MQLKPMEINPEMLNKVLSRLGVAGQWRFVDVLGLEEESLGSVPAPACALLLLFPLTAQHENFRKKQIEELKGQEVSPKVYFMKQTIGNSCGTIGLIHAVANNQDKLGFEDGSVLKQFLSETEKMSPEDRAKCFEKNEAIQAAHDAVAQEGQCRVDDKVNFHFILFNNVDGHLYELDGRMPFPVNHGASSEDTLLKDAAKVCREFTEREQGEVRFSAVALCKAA

O=C(CCl)N1CCC(OCc2ccccc2F)CC1
active: UCHL1 -1.13
inactive: OTUD6B 0.102 | OTUD7B -0.198 | PRPF8 0.14 | PSMD7 0.0473 | UCHL3 0.341 | UCHL5 -0.00457 | USP10 -0.192 | USP15 -0.104 | USP16 -0.184
